# Laboratory results as given in article PMC7862700, “An all-to-all approach to the identification of sequence-specific readers for epigenetic DNA modifications on cytosine”.
# How the values were obtained:
# Test in all cases: DAPPL (digital affinity profiling via proximity ligation, sequencing); 10 mM Tris-HCl pH 7.5, 50 mM NaCl, 1 mM DTT, 4% glycerol, room temperature, 30 min; GST-TFs on glutathione beads, 16-mer random dsDNA library, 0.1% formaldehyde crosslink after washing; high values mean tight binding
# [1] = target: T1, FLI1 (Homo sapiens, UniProt Q01543 1-452); details: protein: recombinant; tags: N-terminal GST; dsDNA, one strand shown
# T1 sequence: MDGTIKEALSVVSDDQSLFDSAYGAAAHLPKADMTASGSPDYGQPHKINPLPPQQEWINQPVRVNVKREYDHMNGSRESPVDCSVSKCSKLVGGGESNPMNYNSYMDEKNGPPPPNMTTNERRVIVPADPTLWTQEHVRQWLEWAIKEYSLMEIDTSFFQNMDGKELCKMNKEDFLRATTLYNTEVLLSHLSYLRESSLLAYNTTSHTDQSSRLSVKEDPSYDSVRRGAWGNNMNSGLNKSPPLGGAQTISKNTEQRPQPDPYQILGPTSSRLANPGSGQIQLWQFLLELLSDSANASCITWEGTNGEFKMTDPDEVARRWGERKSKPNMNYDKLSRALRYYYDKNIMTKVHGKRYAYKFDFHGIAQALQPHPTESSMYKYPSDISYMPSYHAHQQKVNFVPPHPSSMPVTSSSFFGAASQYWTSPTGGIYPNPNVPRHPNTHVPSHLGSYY
# Method in brief: (§1)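 Human transcription factors were made in yeast as GST fusions, captured on glutathione beads and barcoded with DNA. With a tag-only sample included, the pool was incubated with 200 nmole of a random double-stranded 16-mer DNA library in Tris/NaCl/DTT/glycerol buffer at room temperature for 30 min, then crosslinked with 0.1% formaldehyde after washing, ligated by proximity, amplified and sequenced. For binding signal, each hexamer's read frequency for a factor is divided by its frequency for the tag-only sample.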
# [2] = target: T2, ELK1 (Homo sapiens, UniProt P19419 1-428); details: protein: recombinant; tags: N-terminal GST; dsDNA, one strand shown
# T2 sequence: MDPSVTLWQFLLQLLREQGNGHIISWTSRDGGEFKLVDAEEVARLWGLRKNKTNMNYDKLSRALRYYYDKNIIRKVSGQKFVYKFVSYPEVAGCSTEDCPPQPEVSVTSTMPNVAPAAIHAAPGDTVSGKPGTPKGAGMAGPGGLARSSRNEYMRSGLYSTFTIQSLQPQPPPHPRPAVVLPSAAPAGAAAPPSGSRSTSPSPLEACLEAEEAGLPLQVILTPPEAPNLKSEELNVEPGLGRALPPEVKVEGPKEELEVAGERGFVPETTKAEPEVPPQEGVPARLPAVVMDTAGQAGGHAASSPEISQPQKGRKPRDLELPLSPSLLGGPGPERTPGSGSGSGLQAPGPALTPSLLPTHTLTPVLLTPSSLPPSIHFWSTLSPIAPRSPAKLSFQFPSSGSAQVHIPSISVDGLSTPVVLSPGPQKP
# Method in brief: as §1
# [3] = target: T3, GABPA (Homo sapiens, UniProt Q06546 1-454); details: protein: recombinant; tags: N-terminal GST; dsDNA, one strand shown
# T3 sequence: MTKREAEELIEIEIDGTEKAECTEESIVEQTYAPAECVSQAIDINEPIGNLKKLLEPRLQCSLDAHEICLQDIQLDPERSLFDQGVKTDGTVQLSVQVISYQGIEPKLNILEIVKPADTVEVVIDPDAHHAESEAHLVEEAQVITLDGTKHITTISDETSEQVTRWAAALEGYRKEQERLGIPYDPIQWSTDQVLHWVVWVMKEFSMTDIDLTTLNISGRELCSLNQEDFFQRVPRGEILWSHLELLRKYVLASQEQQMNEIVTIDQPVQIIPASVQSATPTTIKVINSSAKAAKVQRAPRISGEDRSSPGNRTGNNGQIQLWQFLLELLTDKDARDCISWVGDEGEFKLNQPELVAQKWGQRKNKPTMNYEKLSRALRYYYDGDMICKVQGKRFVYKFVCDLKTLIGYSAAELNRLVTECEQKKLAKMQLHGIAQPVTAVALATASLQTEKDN
# Method in brief: as §1
# [4] = target: T4, ERG (Homo sapiens, UniProt P11308 1-479); details: protein: recombinant; tags: N-terminal GST; dsDNA, one strand shown
# T4 sequence: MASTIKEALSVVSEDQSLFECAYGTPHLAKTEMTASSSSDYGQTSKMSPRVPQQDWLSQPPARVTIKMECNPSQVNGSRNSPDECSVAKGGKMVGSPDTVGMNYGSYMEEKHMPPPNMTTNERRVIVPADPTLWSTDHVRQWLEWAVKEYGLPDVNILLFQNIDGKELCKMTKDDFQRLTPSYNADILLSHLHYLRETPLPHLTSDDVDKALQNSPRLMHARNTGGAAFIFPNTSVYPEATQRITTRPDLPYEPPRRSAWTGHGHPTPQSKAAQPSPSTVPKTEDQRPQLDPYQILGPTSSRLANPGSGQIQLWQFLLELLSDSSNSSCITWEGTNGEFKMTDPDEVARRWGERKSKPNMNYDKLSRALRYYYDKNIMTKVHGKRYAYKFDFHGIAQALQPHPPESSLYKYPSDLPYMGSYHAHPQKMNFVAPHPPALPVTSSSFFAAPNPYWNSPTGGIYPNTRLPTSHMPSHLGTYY
# Method in brief: as §1
# [5] = target: ELF1 (Homo sapiens, UniProt P32519 1-619); details: protein: recombinant; tags: N-terminal GST; dsDNA, one strand shown
# Method in brief: as §1
# [6] = target: T5, EHF (Homo sapiens, UniProt Q9NZC4 1-300); details: protein: recombinant; tags: N-terminal GST; dsDNA, one strand shown
# T5 sequence: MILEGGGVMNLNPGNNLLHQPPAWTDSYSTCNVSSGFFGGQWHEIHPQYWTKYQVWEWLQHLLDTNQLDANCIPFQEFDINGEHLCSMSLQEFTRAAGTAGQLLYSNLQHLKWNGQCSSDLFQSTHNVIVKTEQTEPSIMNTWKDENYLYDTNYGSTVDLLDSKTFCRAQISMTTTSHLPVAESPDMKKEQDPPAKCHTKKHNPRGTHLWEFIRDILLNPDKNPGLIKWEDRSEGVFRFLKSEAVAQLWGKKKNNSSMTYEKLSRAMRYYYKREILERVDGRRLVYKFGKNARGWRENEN
# Method in brief: as §1
# [7] = target: SPI1 (Homo sapiens, UniProt P17947 1-270); details: protein: recombinant; tags: N-terminal GST; dsDNA, one strand shown
# Method in brief: as §1
# [8] = target: SPIB (Homo sapiens, UniProt Q01892 1-262); details: protein: recombinant; tags: N-terminal GST; dsDNA, one strand shown
# Method in brief: as §1
# [9] = target: T6, ELK3 (Homo sapiens, UniProt P41970 1-407); details: protein: recombinant; tags: N-terminal GST; dsDNA, one strand shown
# T6 sequence: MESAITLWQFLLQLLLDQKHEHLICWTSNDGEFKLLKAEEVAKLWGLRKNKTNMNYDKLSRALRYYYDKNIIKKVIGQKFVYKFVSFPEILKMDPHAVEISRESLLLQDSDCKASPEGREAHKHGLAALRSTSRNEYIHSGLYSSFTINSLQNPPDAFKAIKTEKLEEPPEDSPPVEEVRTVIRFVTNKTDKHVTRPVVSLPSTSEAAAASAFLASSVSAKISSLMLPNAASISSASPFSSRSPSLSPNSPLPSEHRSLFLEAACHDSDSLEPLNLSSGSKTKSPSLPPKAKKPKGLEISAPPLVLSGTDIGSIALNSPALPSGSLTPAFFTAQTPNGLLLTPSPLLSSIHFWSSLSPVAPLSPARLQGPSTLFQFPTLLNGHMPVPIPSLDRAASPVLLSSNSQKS
# Method in brief: as §1
# [10] = target: T7, FEV (Homo sapiens, UniProt Q99581 1-238); details: protein: recombinant; tags: N-terminal GST; dsDNA, one strand shown
# T7 sequence: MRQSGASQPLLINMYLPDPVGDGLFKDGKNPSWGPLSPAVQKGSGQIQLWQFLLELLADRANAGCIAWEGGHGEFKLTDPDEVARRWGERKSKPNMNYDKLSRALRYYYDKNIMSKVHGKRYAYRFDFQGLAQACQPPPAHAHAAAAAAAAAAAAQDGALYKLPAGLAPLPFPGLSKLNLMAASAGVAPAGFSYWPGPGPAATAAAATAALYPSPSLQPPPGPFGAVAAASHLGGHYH
# Method in brief: as §1
# [11] = target: ETV5 (Homo sapiens, UniProt P41161 1-510); details: protein: recombinant; tags: N-terminal GST; dsDNA, one strand shown
# Method in brief: as §1
# [12] = target: HSF1 (Homo sapiens, UniProt Q00613 1-529); details: protein: recombinant; tags: N-terminal GST; chain copies: 3; dsDNA, one strand shown
# Method in brief: as §1
# [13] = target: T8, SPIC (Homo sapiens, UniProt Q8N5J4 1-248); details: protein: recombinant; tags: N-terminal GST; dsDNA, one strand shown
# T8 sequence: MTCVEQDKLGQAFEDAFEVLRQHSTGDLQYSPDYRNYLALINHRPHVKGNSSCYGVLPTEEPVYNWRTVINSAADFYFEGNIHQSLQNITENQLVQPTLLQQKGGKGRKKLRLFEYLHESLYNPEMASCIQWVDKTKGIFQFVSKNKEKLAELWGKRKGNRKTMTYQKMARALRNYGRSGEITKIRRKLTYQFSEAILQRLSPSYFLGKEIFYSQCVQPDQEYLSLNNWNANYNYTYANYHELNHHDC
# Method in brief: as §1
# [14] = target: ELF4 (Homo sapiens, UniProt Q99607 1-663); details: protein: recombinant; tags: N-terminal GST; dsDNA, one strand shown
# Method in brief: as §1
# [15] = target: T9, ELK4 (Homo sapiens, UniProt P28324-2 1-405); details: protein: recombinant; tags: N-terminal GST; dsDNA, one strand shown
# T9 sequence: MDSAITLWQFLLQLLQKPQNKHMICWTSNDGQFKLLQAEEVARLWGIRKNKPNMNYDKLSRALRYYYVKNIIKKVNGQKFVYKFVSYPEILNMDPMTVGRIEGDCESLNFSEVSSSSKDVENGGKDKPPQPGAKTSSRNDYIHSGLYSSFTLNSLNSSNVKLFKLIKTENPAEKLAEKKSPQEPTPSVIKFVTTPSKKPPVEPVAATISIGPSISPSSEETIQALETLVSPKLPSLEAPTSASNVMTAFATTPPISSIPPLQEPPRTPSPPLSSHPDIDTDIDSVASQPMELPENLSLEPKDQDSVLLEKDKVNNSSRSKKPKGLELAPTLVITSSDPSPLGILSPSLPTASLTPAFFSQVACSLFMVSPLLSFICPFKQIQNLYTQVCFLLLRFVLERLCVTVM
# Method in brief: as §1
# [16] = target: T10, ETV2 (Homo sapiens, UniProt O00321 1-342); details: protein: recombinant; tags: N-terminal GST; dsDNA, one strand shown
# T10 sequence: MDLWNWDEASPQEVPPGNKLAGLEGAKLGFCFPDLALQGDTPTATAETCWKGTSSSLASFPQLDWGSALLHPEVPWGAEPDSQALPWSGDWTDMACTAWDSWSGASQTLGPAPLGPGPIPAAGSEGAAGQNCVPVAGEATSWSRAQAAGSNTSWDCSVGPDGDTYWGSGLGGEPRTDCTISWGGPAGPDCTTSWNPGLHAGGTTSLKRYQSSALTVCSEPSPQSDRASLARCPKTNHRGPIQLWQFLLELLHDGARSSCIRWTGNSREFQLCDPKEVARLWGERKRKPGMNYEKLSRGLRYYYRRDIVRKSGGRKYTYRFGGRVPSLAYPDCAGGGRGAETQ
# Method in brief: as §1
# [17] = target: T11, ELF3 (Homo sapiens, UniProt P78545 1-371); details: protein: recombinant; tags: N-terminal GST; dsDNA, one strand shown
# T11 sequence: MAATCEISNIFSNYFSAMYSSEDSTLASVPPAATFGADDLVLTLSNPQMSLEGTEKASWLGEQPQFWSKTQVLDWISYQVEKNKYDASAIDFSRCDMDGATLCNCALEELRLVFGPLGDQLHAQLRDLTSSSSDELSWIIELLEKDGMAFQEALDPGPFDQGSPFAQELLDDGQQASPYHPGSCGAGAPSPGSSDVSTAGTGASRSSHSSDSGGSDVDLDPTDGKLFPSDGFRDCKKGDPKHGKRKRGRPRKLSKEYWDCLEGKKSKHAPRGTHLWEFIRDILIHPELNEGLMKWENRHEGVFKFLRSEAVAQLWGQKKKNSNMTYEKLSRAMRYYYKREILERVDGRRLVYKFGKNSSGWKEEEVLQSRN
# Method in brief: as §1
# [18] = target: CRX (Homo sapiens, UniProt O43186 1-299); details: protein: recombinant; tags: N-terminal GST; dsDNA, one strand shown
# Method in brief: as §1
# [19] = target: ETV1 (Homo sapiens, UniProt P50549 1-477); details: protein: recombinant; tags: N-terminal GST; dsDNA, one strand shown
# Method in brief: as §1
# Chain of ELF1 (P32519 whole entry): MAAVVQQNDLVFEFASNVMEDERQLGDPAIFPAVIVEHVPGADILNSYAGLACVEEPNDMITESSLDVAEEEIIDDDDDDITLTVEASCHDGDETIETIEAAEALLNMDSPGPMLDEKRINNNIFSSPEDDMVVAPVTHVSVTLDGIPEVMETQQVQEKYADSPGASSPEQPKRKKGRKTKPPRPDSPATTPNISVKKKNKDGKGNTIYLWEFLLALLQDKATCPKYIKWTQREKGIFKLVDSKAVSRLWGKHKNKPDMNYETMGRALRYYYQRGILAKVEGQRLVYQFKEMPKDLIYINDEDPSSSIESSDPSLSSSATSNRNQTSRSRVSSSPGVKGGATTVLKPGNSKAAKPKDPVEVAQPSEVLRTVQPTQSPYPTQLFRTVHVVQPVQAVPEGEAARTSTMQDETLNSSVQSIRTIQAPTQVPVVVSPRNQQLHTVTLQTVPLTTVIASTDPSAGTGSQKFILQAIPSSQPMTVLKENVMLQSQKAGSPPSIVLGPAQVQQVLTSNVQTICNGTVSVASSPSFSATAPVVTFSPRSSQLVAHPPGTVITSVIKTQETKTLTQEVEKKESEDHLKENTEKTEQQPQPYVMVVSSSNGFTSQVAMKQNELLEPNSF
# Chain of SPIB (Q01892 whole entry): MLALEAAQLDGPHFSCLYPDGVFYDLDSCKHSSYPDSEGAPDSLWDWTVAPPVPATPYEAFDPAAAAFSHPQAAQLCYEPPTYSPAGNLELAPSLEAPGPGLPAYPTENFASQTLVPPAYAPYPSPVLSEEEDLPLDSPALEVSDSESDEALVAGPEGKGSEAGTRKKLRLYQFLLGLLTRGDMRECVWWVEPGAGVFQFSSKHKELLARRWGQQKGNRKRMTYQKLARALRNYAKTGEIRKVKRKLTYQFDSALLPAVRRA
# Chain of CRX (O43186 whole entry): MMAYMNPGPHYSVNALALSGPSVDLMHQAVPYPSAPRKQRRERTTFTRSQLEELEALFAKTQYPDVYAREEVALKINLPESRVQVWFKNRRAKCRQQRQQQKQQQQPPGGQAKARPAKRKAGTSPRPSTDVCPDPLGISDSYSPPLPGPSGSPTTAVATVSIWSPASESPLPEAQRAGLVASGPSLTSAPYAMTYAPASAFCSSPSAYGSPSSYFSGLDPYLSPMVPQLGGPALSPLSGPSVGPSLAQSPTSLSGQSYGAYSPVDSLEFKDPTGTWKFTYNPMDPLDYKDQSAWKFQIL
# Chain of ELF4 (Q99607 whole entry): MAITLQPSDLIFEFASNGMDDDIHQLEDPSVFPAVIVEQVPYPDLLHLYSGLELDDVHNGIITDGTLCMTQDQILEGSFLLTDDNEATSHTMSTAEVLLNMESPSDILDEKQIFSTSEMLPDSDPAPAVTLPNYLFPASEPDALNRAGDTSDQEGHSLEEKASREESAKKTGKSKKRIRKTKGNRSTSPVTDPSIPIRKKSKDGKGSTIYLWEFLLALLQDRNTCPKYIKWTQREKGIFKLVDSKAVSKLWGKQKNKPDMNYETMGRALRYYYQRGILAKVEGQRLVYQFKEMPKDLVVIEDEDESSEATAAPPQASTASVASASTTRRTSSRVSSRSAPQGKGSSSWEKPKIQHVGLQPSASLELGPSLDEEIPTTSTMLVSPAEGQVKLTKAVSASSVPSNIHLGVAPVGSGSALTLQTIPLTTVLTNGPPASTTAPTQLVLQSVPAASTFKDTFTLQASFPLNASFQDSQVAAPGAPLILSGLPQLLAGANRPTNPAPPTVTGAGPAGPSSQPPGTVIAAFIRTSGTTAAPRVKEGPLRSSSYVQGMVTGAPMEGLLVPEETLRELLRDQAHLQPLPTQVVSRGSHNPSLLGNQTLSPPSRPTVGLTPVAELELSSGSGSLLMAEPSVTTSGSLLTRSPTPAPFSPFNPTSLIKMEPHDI
# Chain of ETV5 (P41161 whole entry): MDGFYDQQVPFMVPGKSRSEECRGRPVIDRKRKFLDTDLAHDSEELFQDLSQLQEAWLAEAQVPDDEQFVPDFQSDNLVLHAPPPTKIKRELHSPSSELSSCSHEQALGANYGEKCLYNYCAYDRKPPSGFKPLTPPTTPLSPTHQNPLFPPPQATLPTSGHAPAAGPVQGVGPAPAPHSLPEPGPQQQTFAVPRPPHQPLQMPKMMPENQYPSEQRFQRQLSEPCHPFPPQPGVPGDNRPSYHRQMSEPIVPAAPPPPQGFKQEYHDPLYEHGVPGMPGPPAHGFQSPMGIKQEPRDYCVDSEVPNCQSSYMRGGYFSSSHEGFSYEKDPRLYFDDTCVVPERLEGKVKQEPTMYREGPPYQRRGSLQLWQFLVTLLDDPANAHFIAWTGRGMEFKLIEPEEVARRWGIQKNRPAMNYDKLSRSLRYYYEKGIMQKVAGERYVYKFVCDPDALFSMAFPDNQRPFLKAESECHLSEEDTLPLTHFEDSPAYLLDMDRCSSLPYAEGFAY
# Chain of ETV1 (P50549 whole entry): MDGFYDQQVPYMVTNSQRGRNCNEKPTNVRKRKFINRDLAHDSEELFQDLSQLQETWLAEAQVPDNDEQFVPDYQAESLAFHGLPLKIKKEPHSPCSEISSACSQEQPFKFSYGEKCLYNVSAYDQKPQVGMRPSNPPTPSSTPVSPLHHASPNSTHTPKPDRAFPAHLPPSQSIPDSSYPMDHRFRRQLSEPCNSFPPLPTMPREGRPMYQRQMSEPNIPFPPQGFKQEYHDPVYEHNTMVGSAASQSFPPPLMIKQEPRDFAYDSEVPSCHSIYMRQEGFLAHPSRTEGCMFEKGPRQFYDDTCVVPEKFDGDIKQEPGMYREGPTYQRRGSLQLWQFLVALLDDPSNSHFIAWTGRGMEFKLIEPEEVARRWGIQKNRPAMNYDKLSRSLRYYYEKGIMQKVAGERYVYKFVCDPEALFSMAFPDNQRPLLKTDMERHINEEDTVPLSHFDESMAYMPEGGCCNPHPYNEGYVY
# Chain of HSF1 (Q00613 whole entry): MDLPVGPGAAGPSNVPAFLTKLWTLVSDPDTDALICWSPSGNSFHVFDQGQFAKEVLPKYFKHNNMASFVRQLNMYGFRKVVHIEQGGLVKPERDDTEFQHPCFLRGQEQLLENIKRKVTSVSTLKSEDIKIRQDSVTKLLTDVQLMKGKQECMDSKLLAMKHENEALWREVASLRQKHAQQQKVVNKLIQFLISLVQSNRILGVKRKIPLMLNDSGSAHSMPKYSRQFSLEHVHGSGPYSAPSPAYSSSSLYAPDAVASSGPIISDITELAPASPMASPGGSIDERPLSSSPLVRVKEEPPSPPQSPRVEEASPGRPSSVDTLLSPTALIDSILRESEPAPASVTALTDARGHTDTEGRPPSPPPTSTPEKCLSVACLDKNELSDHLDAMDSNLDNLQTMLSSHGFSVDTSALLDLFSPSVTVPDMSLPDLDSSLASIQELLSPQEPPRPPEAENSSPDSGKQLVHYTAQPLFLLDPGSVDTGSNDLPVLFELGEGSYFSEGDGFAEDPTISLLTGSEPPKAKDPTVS
sequence,measurement,setting,value
CCTCAT,binding signal,[1],"1.35 fold enrichment (6-mer frequency, TF over GST control)"
same,binding signal,[2],"1.3 fold enrichment (6-mer frequency, TF over GST control)"
same,binding signal,[3],"1.34 fold enrichment (6-mer frequency, TF over GST control)"
same,binding signal,[4],"1.34 fold enrichment (6-mer frequency, TF over GST control)"
same,binding signal,[5],"1.35 fold enrichment (6-mer frequency, TF over GST control)"
same,binding signal,[6],"1.39 fold enrichment (6-mer frequency, TF over GST control)"
same,binding signal,[7],"1.67 fold enrichment (6-mer frequency, TF over GST control)"
same,binding signal,[8],"1.33 fold enrichment (6-mer frequency, TF over GST control)"
same,binding signal,[9],"1.23 fold enrichment (6-mer frequency, TF over GST control)"
same,binding signal,[10],"1.26 fold enrichment (6-mer frequency, TF over GST control)"
same,binding signal,[11],"1.31 fold enrichment (6-mer frequency, TF over GST control)"
same,binding signal,[12],"1.08 fold enrichment (6-mer frequency, TF over GST control)"
same,binding signal,[13],"1.45 fold enrichment (6-mer frequency, TF over GST control)"
same,binding signal,[14],"1.39 fold enrichment (6-mer frequency, TF over GST control)"
same,binding signal,[15],"1.3 fold enrichment (6-mer frequency, TF over GST control)"
same,binding signal,[16],"1.1 fold enrichment (6-mer frequency, TF over GST control)"
same,binding signal,[17],"1.27 fold enrichment (6-mer frequency, TF over GST control)"
same,binding signal,[18],"1.1 fold enrichment (6-mer frequency, TF over GST control)"
same,binding signal,[19],"1.37 fold enrichment (6-mer frequency, TF over GST control)"
